Reference: paper PMC4336329 (PLoS ONE, 2015)
The whole screen tested about 310,000 compounds, of which about 2,200 (0.71%) showed an effect of 50% or more. Effects have a minus sign here. The entries come from a sample that favours strong results as a whole.

The molecules below were run against human ether-à-go-go-related gene (hERG) potassium channel (human, UniProt Q12809) (assay: primary screen, population patch clamp on CHO cells stably expressing hERG; higher = less effect of the substance).
Chain of human ether-à-go-go-related gene (hERG) potassium channel (Q12809 whole entry, looked up): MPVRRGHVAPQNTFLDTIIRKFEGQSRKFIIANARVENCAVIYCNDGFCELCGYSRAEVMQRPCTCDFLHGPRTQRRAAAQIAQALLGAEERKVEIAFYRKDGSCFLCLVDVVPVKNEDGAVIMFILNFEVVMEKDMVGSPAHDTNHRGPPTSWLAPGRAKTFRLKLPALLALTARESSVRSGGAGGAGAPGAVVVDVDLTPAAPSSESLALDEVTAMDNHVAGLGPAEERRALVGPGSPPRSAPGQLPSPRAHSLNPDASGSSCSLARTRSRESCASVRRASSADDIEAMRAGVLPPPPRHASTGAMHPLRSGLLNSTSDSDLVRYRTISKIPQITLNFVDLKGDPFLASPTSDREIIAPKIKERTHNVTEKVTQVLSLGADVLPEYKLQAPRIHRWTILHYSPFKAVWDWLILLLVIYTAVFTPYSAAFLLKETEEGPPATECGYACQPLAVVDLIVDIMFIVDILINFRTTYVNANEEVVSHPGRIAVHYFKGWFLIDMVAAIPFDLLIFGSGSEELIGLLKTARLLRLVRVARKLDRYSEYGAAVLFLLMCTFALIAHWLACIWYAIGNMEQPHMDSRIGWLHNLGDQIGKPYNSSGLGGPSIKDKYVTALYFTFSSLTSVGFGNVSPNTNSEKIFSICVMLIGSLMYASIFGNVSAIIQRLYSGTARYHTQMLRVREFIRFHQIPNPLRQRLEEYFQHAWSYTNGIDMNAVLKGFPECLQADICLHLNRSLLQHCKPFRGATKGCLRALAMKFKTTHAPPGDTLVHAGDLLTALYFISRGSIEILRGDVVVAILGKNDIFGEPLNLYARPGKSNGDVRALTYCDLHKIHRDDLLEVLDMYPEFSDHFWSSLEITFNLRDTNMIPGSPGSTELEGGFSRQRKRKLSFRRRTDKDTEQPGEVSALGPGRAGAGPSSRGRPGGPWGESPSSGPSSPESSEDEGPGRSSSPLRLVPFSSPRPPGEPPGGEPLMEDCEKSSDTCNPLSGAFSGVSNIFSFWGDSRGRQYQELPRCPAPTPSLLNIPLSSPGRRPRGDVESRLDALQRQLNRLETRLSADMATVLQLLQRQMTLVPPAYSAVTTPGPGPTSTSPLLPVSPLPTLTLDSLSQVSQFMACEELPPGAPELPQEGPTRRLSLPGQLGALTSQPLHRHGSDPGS

SMILES | hERG current change (%, negative = inhibition) at 1uM [%]
CN(C)S(=O)(=O)c1cccc(C(=O)N(Cc2ccc(F)cc2)Cc2ccco2)c1 | -14.6
CNC(=O)CC1C(=O)N(c2ccc(Cl)cc2)C(=S)N1CCc1ccc(OC)c(OC)c1 (centres unmarked) | 10.1
COc1ccc(NC(=O)Cn2nnc(-c3ccccc3F)n2)cc1 | 8.09
O=C(CSc1nc2ccccc2c(=O)n1Cc1ccco1)NCc1ccco1 | -40.8
COc1ccc2nc(N=NC3=C(O)CC(C)(C)CC3=O)sc2c1 | 7.73
Cc1ccc(-c2cc(-c3ccc(C)cc3)[n+](-c3ccc(C(=O)O)cc3)c(-c3ccc(C)cc3)c2)cc1.[O-][Cl+3]([O-])([O-])[O-] | 17.7
CC(C)Cn1c(N2CCN(C(=O)/C=C/c3ccccc3)CC2)nc2ccccc21 | -32.9
O=C1NC(=O)C(CCc2ccncc2)(Cc2ccc3c(c2)OCO3)C(=O)N1CCc1ccccc1 (centres unmarked) | -10.8
COc1ccc(N2CCN(Cc3oc(CO)cc(=O)c3O)CC2)cc1 | 2.29
Cc1ccc(C)c(N2CCN(C(=O)C3CCCN(S(=O)(=O)c4c(C)[nH]c(=O)[nH]c4=O)C3)CC2)c1 (centres unmarked) | 9.86
CCCCc1ccc(NC(=O)C(=O)NCCN2CCN(Cc3ccc([N+](=O)[O-])cc3)CC2)cc1 | -6.8
COc1ccccc1N1CCN(CCCOc2ccc(F)cc2)CC1 | -60.3
CCOC(=O)C1(CCOc2ccccc2)CCN(Cc2cnc(C)s2)CC1 | -18.8
CCOC(=O)c1cnc2ccc(OCC)cc2c1N1CCN(C)CC1.Cl | -15.6
O=C(c1cccnc1NCc1ccc(F)cc1)N1CCOCC1 | 5.16
COc1ccc(Br)cc1C(=O)Nc1cccc(C)c1C | 2.14
COC(=O)C1=C(c2ccc(-c3ccccc3)c(F)c2)C[C@@H]2CC[C@H]1N2C(=O)NCCc1ccccc1 | 15.4
COc1ccc(NC(=O)C2CCCN(S(=O)(=O)c3ccc(Cl)cc3)C2)cc1OC (centres unmarked) | 10.9
CCN(CC(=O)NCc1cccnc1)S(=O)(=O)c1ccc(OC)cc1 | 0.0713
CC1CC(C)CN(c2nc3c(c(=O)n(C)c(=O)n3C)n2C)C1 (centres unmarked) | 11.1
O=C(CNC(=O)c1ccccc1F)NCCc1ccc(Cl)cc1Cl | 7.52
CCOc1cccc2sc(N(CCCN(C)C)C(=O)c3ccc(S(=O)(=O)N(C)Cc4ccccc4)cc3)nc12.Cl | -1.82
COCCn1c(SCc2ccccc2)nc2c1c(=O)[nH]c(=O)n2C | 11.8
COc1ccccc1CNC(=O)C1CCCN(S(=O)(=O)c2cccc3cccnc23)C1 (centres unmarked) | 0.692
Cl.O=C1Cc2ccccc2Sc2cc(OCCCN3CCCCC3)ccc21 | -29.1
COc1cccc(CC2(CO)CCCN(Cc3ccc(CO)o3)C2)c1 (centres unmarked) | -1.35
COc1ccc(/C=C(\NC(=O)c2ccc([N+](=O)[O-])cc2)C(=O)NCCCn2ccnc2)cc1 | -14.4

SMILES | hERG current change (%, negative = inhibition) at 1uM [%]
CCOc1ccc(CN(C)CC(O)COC(c2ccc(OC)cc2)c2ccc(OC)cc2)cc1 (centres unmarked) | -81.9
Cc1ccc(C)c(CN2C(=O)CSc3ccc(C(=O)N4CCCC4)cc32)c1 | 5.65
CCn1ccnc1CN1CCC(CO)(CCOc2ccccc2)CC1 | 13.1
OCC1(Cc2ccccc2)CCCN(Cc2cn[nH]c2-c2ccccc2)C1 (centres unmarked) | 6.96
COc1ccc(CCNCC(O)COc2ccc(Cl)cc2)cc1OC.Cl (centres unmarked) | -56
CCOC(=O)C1(CCc2ccccc2)CCN(C2CCSCC2)CC1 | -80.7
Cc1ccc(NC(=O)CSc2nnc(-c3ccoc3C)n2CCCN(C)C)cc1Cl | -70.2
CSc1ccc(/C=C(/NC(=O)c2ccccc2)C(=O)N2CCN(C)CC2)cc1 | -48.7
COc1ccc(/C=C(/NC(=O)c2ccc(OC)c(OC)c2)C(=O)NCCCn2ccnc2)cc1 | 15.5
COc1ccc(CN(CC(=O)NC2CCCCC2)C(=O)CCCC(=O)Nc2ccccn2)cc1 | 9.4
C/C(=N\NC(=O)c1ccc(Cl)cc1)c1ccccn1 | 8.17
O=C(O)c1ccc(CNCc2ccc(Cl)cc2)cc1 | 11.3
CCCCN(Cc1ccccc1)C1CCN(CCc2ccccc2)CC1 | -13.4
COc1ccc(CN2CCN(CCc3ccccc3)C(CCO)C2)c(O)c1 (centres unmarked) | -26.9
CN(C)S(=O)(=O)N1CCN(c2ccccc2)CC1 | -0.132
COc1ccc(C2CC(=O)C(C=NCCO)=C(O)C2)cc1OC (centres unmarked) | 13.4
Brc1ccc(OCCCCN2CCCCC2)cc1 | -11.6
COC(=O)c1ccc(-c2nc(CN3CCCN(C(=O)c4ccco4)CC3)c(C)o2)cc1 | -15
CCN(CC(=O)Nc1ccc(NC(C)=O)cc1)C(=O)c1cc2c(s1)CCCCC2 | 2.11
CCOc1ccc(C(=S)N2CCCC2)cc1 | 5.79
CC(C)C(=O)N1CCN(c2nc(-c3ccc(Cl)cc3)cs2)CC1 | -69.6
O=C(Nc1ccnn1C1CCN(CCCc2ccccc2)CC1)c1ccccc1 | -70.9
Cc1oc(-c2cccc(F)c2)nc1CN1CCCCC1CCc1ccccn1 (centres unmarked) | -89.5
CCC(C)N(C(=O)COC(=O)c1nc2nc(C)cc(C)n2n1)C1CCS(=O)(=O)C1 (centres unmarked) | 21.2
COc1ccc(S(=O)(=O)N2N=C(c3cccc(NS(C)(=O)=O)c3)CC2c2ccco2)cc1 (centres unmarked) | 16.4
CCC(=O)N(CC)c1nc(-c2cc(OC)ccc2OC)cs1 | 12.9
